HCMV antiviral: inhibitors of human cytomegalovirus; activity change, negative = inhibition, % at 57.5 µM; 410,000 tested, 4.5% active; HFF cells, HCMV-luciferase reporter, 72 h; hits give low values; in the data active = activity change below about -60%; inconclusive = no clear call, values can overlap the other calls; inactive = above about -39%
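Cell-based, HFFs, 1000 cells/well, 16 h 37C; cpds in DMSO + HCMV-luc, MOI 1 PFU/cell; 72 h 37C; OneGlo luminescence after 5 min RT; norm. to buffer vs Salinomycin 10uM.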
Lassa entry inh: blocks Lassa virus binding to or entry into cells | Lassa virus pseudotype entry inhibition, cell reporter | 300,000 tested, 1.2% active | Potency, µM (series often up to 37.9 µM), for the others: at the top dose activity change, negative = inhibition, usual class: inhibitors | AID 540256; calls by dose curve; tested in HEK293 cells; note: potency is the fitted concentration of half-maximal effect; nearly all actives have a fitted effect of over 50% in size
VACV mCherry inh: inhibitors of vaccinia virus infection (mCherry reporter signal); Vaccinia virus mCherry reporter infection, fluorescence; Potency, µM (highest dose often 36.5 µM), without a hit: top-dose activity change, negative = inhibition, most hits filed as inhibitors; 310,000 tested, 0.63% active; calls by dose curve; tested in A549 cells; note: potency is the fitted concentration of half-maximal effect; nearly all actives have a fitted effect of over 35% in size
Vaccinia Venus: inhibitors of vaccinia virus (Venus reporter); Vaccinia virus Venus reporter expression, fluorescence; Potency, µM (doses to about 36.5 µM), for inactives: at the highest dose activity change, negative = inhibition, actives largely listed as inhibitors; 330,000 tested, 0.46% active; AID 720580; calls by dose curve; tested in A549 cells; note: potency is the fitted concentration of half-maximal effect; nearly all actives have a fitted effect of over 30% in size
HCV inhibitor: blocks hepatitis C virus. Huh7.5.1 HCVcc-Cre infection, luciferase reporter, 44 h. Potency, µM (titrated, usually from 41.8 µM), for inactives: at the top dose activity change, negative = inhibition, most hits filed as inhibitors. 340,000 tested, 3.4% active. AID 651820; active = well fitted inhibition curve with a large enough effect; inconclusive = small, poorly fitted or top-dose-only effect, or another doubt; inactive = no such curve, though single readings can be large or run the other way; note: potency is the fitted concentration of half-maximal effect
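HCVcc-Cre virus at an moi near 0.5 was added right after compound to cells cultured 4 h from seeding (1,000 cells/well). Luciferase activity was determined 44 h later, 15 min after substrate addition at RT.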
MARV entry inh: inhibitors of Marburg virus binding or cell entry | Marburg virus pseudotyped entry inhibition, cell reporter | Potency, µM (series often up to 37.8 µM), inactives show at the top dose activity change, negative = inhibition, hits mostly inhibitors | 300,000 tested, 1.8% active; calls by dose curve; tested in HEK293 cells; note: potency is the fitted concentration of half-maximal effect
* hit, by the source's call; i = inactive; ? = inconclusive; / = no result shown; [ ] = another dose, or the depositor's remark. The list is not random: actives were taken first. Their share in the collection is about 7.8%. % is set by controls: 0 for no effect and ±100 for the full control effect.

SMILES	HCMV antiviral	Lassa entry inh	VACV mCherry inh	Vaccinia Venus	HCV inhibitor	MARV entry inh
COCCN(CCOC)c1nc(-c2ccccc2)nc2ccccc12	-36.1	/	/	/	?	/
Cc1nn(Cc2ccccc2Cl)c(C)c1NC(=O)C1C2CCC(O2)C1C(=O)O (stereo not drawn)	-7.8	?	-12.4%	-14.5%	3.8%	-1.7%
Cc1ccc(Cn2c(CNC(=O)c3ccc(Cl)c([N+](=O)[O-])c3)nc3cccnc32)cc1	?	5.3%[46.1 µM]	-12.0%	-8.5%	/	/
CCOC(=O)C1(CCOc2ccccc2)CCN(Cc2cccc(OC)c2OC)CC1	-3.0	?	-5.2%	-15.4%	28.2µM*	?
O=C(CCN1C(=O)C2C3C=CC(C4CC34)C2C1=O)Oc1cccc2cccnc12 (stereo not drawn)	-95.5*	-20.2%	i	-12.4%	?	16.4µM*
CC(C)Cc1ccc(C(C)C(=O)Nc2nccs2)cc1 (stereo not drawn)	-17.2	-21.9%	-14.8%	-10.1%	2.3%	?
CCN(C(=O)C(=O)Nc1ccc2nc3n(c(=O)c2c1)CCCCC3)c1ccc(F)cc1	-10.2	-10.0%[46.1 µM]	5.7%	3.2%	/	-26.3%[46.1 µM]
COc1cc(C)ccc1OCCn1c(-c2ccc(Cl)cc2)nc2ccccc2c1=O	-10.0	-12.8%[46.1 µM]	-9.6%[7.34 µM]	-8.3%[7.34 µM]	/	-4.7%[46.1 µM]
C[C@]12CC[C@H]3[C@@H](CC[C@]4(O)C[C@@H](O)CC[C@]34C=O)[C@@]1(O)CC[C@@H]2C1=CC(=O)OC1	-99.2*	/	1µM*	1µM*	0.562µM*	/
O=C(NC1CCCC1)c1ccc2c(c1)N(Cc1ccccc1)CCS2	-7.9	/	/	/	?	/
Cn1cccc1-c1cc2n(n1)CCC(=O)N2CCCC(=O)NCc1ccc(F)cc1	2.5	-0.7%[46.1 µM]	-4.5%	12.9%	/	/
Cc1ccc(CN2CCSc3ccc(C(=O)NC4CCN(Cc5ccccc5)CC4)cc32)cc1	-20.2	?	-14.7%	-18.6%	8.91µM*	?
CC(C)CC(NC(=O)C1CCC(C)CC1)C(=O)OCC(=O)c1ccc(Cl)cc1 (stereo not drawn)	3.8	-2.5%[46.1 µM]	-8.7%	-12.1%	/	-1.1%[46.1 µM]
C[C@@H]1CN([C@@H](C)CO)C(=O)CCCn2nncc2CO[C@H]1CN(C)CC1CCCCC1	-18.4	/	/	/	/	/
O=C(CN(c1ccccc1)S(=O)(=O)c1ccccc1)Nc1ccccc1C(=O)NCc1ccco1	-61.9*	?	-20.0%	-12.1%	?	?
CSC(=S)NCc1cccnc1	-81.9*	?	?	-13.1%	?	?
COc1ccc(NC(=O)c2oc3ccccc3c2NC(=O)Cc2ccc(F)cc2)c(OC)c1	-10.3	-10.6%[46.1 µM]	-14.1%	-13.2%	/	-21.3%[46.1 µM]
Cc1cnc(NC(=O)CSc2nnc3ncccn23)s1	?	/	-4.4%	0.0%	10.1%	-27.4%[46.1 µM]
CCC(C)n1cnc2c(c1=O)c1nc3ccccc3nc1n2Cc1ccc(OC)cc1 (stereo not drawn)	-75.2*	-16.7%	-14.5%	-4.9%	?	-25.9%
CCCCn1nc2cc(C(=O)NCc3ccccc3OC)ccc2c1OCC	5.8	/	-6.9%	-4.6%	3.55µM*	/
CCCCCCCOc1ccc(OC(=O)c2ccncc2)cc1	-64.3*	-21.0%	20.6%	39.0%	?	?
Cc1c(Cl)cccc1NC(=S)NCc1ccccc1	-78.2*	6.9%	-13.9%	-14.1%	-17.4%	1.5%
COc1ccc(C(=O)/C=C2/C(=O)Nc3ccccc32)cc1OC	47.8	/	i	-23.9%	?	/
COc1ccc2c3c([nH]c2c1)[C@H](CO)N(C(=O)c1cccc(F)c1)CC31CCN(S(=O)(=O)c2cccs2)CC1	-17.0	/	/	/	/	/
C=CCN1C(=O)NC(=O)/C(=C/c2ccc(N(C)C)c(Br)c2)C1=O	-35.2	7.94µM*	-2.5%	-15.7%	9.0%	-4.9%[46.1 µM]
SMILES	HCMV antiviral	Lassa entry inh	VACV mCherry inh	Vaccinia Venus	HCV inhibitor	MARV entry inh
CC(=O)Nc1ccc(NS(=O)(=O)c2cc([N+](=O)[O-])ccc2C)cc1	-70.9*	-1.0%	-12.7%	-7.9%	-3.5%	8.0%[46.1 µM]
CCOc1ccc(NC(=O)CN2CCCC2c2cccs2)cc1S(=O)(=O)N1CCCCC1 (stereo not drawn)	?	?	-0.5%	-19.7%	?	?
COc1ccccc1Cn1nc(C(=O)O)c2ccccc2c1=O	23.5	/	-8.3%	-10.1%	-14.6%	?
CC1CCc2c(sc(NC(=O)CSc3ncn[nH]3)c2C#N)C1 (stereo not drawn)	-66.1*	/	/	/	11.2µM*	/
CC(C)Oc1ccc(S(=O)(=O)N2CCOCC2)cc1NC(=O)C1COc2ccccc2O1 (stereo not drawn)	-15.6	/	/	/	?	/
Cc1cc(C)c2nc(N3CCC(C(=O)NCC4CCCO4)CC3)sc2c1 (stereo not drawn)	50.9	/	-5.0%[7.34 µM]	-0.7%[7.34 µM]	?	/
COc1cc2nc3occc3c(OC)c2cc1OC	-71.9*	?	i	-10.6%	?	5.2%
Cc1nc(-c2ccc(S(=O)(=O)Nc3ccc(C#N)cc3)cc2)co1	-2.8	4.3%[46.1 µM]	-6.8%	-8.6%	/	/
COc1ccc(NC(=O)c2nc(S(=O)(=O)Cc3ccc(C)cc3)ncc2Cl)cc1	-97.4*	?	?	?	/	?
COc1ccc2c(c1)sc1ncc(C(=O)NCc3ccc(Cl)cc3)c(=O)n12	-2.4	/	1.9%	-4.6%	/	-1.9%[46.1 µM]
Cc1cccc2nc(CNC(=O)CN3Cc4ccccc4OC(c4ccccc4F)C3)cn12 (stereo not drawn)	/	/	-3.2%	4.5%	/	/
Cc1occc1C(=O)Nc1cccc(C(F)(F)F)c1	-10.8	0.0%	/	/	-26.8%	-13.3%
CCN(Cc1ccccc1)S(=O)(=O)c1ccc(C(=O)N2CCN(c3nc4ccccc4s3)CC2)cc1	-66.5*	-0.4%	-21.7%	-22.7%	10µM*	?
Cc1nn(Cc2ccc(Cl)cc2Cl)c(C)c1NC(=O)CCl	?	?	/	/	12.6µM*	?
CC(Sc1nnc(-c2ccccc2)n1C)C(=O)NCc1ccco1 (stereo not drawn)	/	/	-8.7%	-15.0%	/	/
CCc1nnc(NC(=O)c2ccc(S(=O)(=O)N3CCCC(C)C3)cc2)s1 (stereo not drawn)	-2.1	1.8%	-5.3%	8.6%	-3.2%	8.3%[46.1 µM]
C/C=C(\C)C(=O)Nc1cccc(C2=NOC3(C2)C[C@@H](C(N)=O)N(C(=O)/C(C)=C/C)C3)c1 (stereo partly drawn)	-67.6*	/	i	-1.7%	5.6%	/
COc1cccc(C(C(=O)NC(C)(C)C)N(CC(C)C)C(=O)CCC(=O)Nc2cc(C)on2)c1OC (stereo not drawn)	19.9	-18.6%[46.1 µM]	-5.9%	5.3%	-10.1%	?
c1ccc(-c2csc3ncnc(NCCN4CCOCC4)c23)cc1	-76.8*	-29.3%	-12.6%	?	11.2µM*	-12.2%
CCOC(=O)[C@@H]1[C@H]2COc3cc(OC)ccc3[C@H]2N2C(=O)N(c3ccc(C(F)(F)F)cc3)C(=O)[C@]12C	-87.5*	/	i	?	?	/
NS(=O)(=O)c1ccc(N/N=C/c2ccccn2)c([N+](=O)[O-])c1	-63.6*	?	/	/	?	?
COc1cc(CNCc2ccccn2)ccc1OCc1ccccc1Cl	-66.8*	-17.9%	-21.1%	-22.2%	?	?
CC(=O)Nc1ccc(N(CC(O)Cn2c3ccccc3c3ccccc32)S(=O)(=O)c2ccc(C)cc2)cc1 (stereo not drawn)	-34.8	11.2µM*	?	?	?	?

Screening data (PubChem BioAssay)
